hgDAF-12 ag: hgDAF-12 agonism, primary luciferase screen; HEK293 GAL4-hgDAF12 UAS-luciferase reporter, agonist luminescence; normalized to butyrate control; activation, % at 6.8 µM; 370,000 compounds, 1.8% hits; AID 687014;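 active means activation above a cutoff set at the mean of all screened compounds plus 3 SD, cut at about 10% in these data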
ssDAF-12 act: activates DAF-12 receptor from parasite S. stercoralis; HEK293 ssDAF-12/GRIP1 lit1-tk-luc reporter, luminescence; % of 3 µM dafachronic acid response; activation, % at 6.8 µM; 370,000 compounds, 1% hits; AID 652126;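 active means activation above the mean over all tested compounds plus 3 SD, cut at about 0.9% in these data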
AHR act: human AHR activation; AID 2796; activation, % at 5 µM; AHR-responsive luciferase reporter cells, luminescence; P35869; 320,000 compounds, 2.5% hits; in the data active means activation above about 47%
Target sequence (P35869 whole entry, looked up): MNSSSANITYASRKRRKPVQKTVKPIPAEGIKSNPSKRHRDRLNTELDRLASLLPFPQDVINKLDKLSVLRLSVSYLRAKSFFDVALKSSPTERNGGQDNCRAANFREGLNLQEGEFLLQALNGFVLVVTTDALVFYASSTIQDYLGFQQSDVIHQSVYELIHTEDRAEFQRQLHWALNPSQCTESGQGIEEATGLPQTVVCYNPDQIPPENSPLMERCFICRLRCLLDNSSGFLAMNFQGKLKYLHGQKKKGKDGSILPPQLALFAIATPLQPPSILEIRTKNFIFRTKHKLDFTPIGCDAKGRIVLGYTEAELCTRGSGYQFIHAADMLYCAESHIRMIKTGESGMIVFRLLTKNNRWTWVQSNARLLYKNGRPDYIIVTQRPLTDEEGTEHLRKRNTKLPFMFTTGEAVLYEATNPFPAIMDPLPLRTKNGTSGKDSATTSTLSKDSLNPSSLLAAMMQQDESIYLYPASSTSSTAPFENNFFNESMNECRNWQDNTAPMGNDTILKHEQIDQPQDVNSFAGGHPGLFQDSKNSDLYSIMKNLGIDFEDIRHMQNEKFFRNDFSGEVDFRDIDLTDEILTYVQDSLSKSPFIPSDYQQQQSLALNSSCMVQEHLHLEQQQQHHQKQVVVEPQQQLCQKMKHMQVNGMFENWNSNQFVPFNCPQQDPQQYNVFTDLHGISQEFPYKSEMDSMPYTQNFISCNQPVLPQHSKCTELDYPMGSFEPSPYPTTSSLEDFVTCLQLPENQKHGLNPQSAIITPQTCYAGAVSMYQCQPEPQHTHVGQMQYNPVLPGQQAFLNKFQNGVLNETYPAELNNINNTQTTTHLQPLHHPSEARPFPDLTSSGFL
hcDAF12 agonist: activates DAF-12 receptor from parasite H. contortus | 370,000 compounds, 1.4% hits | HEK293 hcDAF-12 lit1-tk-luc reporter, luminescence; 0% DMSO, 100% Δ7-dafachronic acid | activation, % at 6.8 µM;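 active means activation above the mean of all tested compounds plus 3 SD, cut at about 5.5% in these data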
DAX1 inh-1: blocks DAX1 repression of SF-1 activated StAR promoter. HEK293T StAR-luciferase reporter, SF-1/DAX-1 repression relief. inhibition, % at 6.8 µM. 370,000 compounds, 1.1% hits. AID 652010;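 active means inhibition above the mean over all tested compounds plus 3 SD, cut at about 3.6% in these data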;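 further: higher inhibition means more luminescence from relief of DAX-1 repression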
DAX1 inh-2: NR0B1 (DAX1) inhibition; inhibition, % at 6.75 µM; 340,000 compounds, 0.99% hits; HEK293 Gal4-DAX1 luciferase reporter, luminescence;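 active means inhibition above the mean over all tested compounds plus 3 SD, cut at about 4.2% in these data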;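 further: inhibition shows as a rise in luminescence from relieved DAX1 repression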
Large screens that a line does not name were inactive. Shown are actives, neighbours in structure and some others; about 5.7% of the full set was active somewhere.

CC1(C)Cc2c(c(N3CCOCC3)nc3sc(C(=O)Nc4ccccc4)c(N)c23)CO1	hgDAF-12 ag 12, hcDAF12 agonist 6.2
Cc1ccc(NC(=O)[C@@H]2CCCN2C(=O)c2cccs2)cc1S(=O)(=O)N1CCCCC1	none
Cc1onc(NC(=O)c2ccc(Cl)cc2Cl)c1Br	hgDAF-12 ag 11
CCOc1ccccc1NC(=O)NCc1ccccc1	none
O=C(CCc1ccc(S(=O)(=O)N2CCOCC2)cc1)Nc1ccc(F)cc1[N+](=O)[O-]	none
Cc1nc(SCC(=O)Nc2nccs2)c(C#N)c(C)c1C	AHR act 64
Cc1cc(-n2c(C)cc(C(=O)CN3C(=O)NC4(CCCCC4)C3=O)c2C)no1	none
Cc1cc(/C=C2/NC(=O)N(c3ccccc3)C2=O)c(C)n1-c1cccnc1	AHR act 108.8
COc1ccc(Cn2c(O)c(C=Nc3ccc(OC)cc3)c3ccccc3c2=O)cc1	none
N#C/C(=C\c1ccc[nH]1)C(=O)Nc1ccccc1[N+](=O)[O-]	none
CCOc1ncccc1C(=O)Nc1ccc(Cl)c(S(=O)(=O)N2CCCC2)c1	none
CCOC(=O)CCCSc1nnc(CCCCCN2C(=O)c3cccc4cccc(c34)C2=O)o1	none
Cc1cc(C(=O)NN=Cc2c(C)[nH]c3ccccc23)c(C)o1	AHR act 57
Cc1ccc(NC(=O)C(=O)c2ccc(C)cc2)cc1	hgDAF-12 ag 12.4
O=C(CSc1nc2ccccc2s1)NNC(=S)Nc1ccc(Br)cc1	AHR act 53
O=C(Nc1cc(SCCO)cc([N+](=O)[O-])c1)c1ccc(Br)o1	AHR act 51.9
COC(=O)c1cc2c(c3c4ccccc4n(S(C)(=O)=O)c13)C(=O)N(Cc1ccccc1)C2	ssDAF-12 act 2.8 (no result: AHR act, DAX1 inh-2)
C/C(=N/Nc1cc(-c2ccccc2)nc(-c2ccccc2)n1)c1ccc(O)cc1	AHR act 65.6
CCOc1ccc(/C=N/NC(=O)CC(=O)NCc2ccccc2)cc1	none
C(=N\Nc1ccccc1)/c1ccc(N2CCOCC2)cc1	hgDAF-12 ag 13.1, ssDAF-12 act 1.2
Cc1cc(NC(=O)c2cc(-c3ccc(O)cc3)on2)no1	hgDAF-12 ag 11
Cc1ncoc1C(=O)N1CCc2c([nH]c3ccccc23)C1C1CCCCC1 (configuration not stated)	hcDAF12 agonist 6.1
COc1ccc(C)cc1-n1c(SCC(=O)NCC2CCCO2)nc2c([nH]c3ccccc32)c1=O (configuration not stated)	AHR act 67.2
COc1cc(/C=N/Nc2ccccc2[N+](=O)[O-])ccc1OC(=O)c1ccccc1F	none
COc1ccc(CN=Cc2[nH]c3ccc(Br)c(Cl)c3c2O)cc1	AHR act 57
O=C(OCCNc1nc(-c2ccccc2)nc2ccccc12)c1ccncc1	AHR act 47
COc1ccccc1/C=C/C(=O)NC(=S)NCC1CCCO1 (configuration not stated)	AHR act 69
O=C(CCNC(=O)Cn1ccc2ccccc2c1=O)NCCCN1CCOCC1	DAX1 inh-2 5.1
O=C(N/C(=C/c1ccc(Br)cc1)c1nc2ccccc2[nH]1)c1ccco1	AHR act 67
COc1ccc(S(=O)(=O)N(C)C)cc1NC(=O)c1ccc(OCC(=O)N2CCOCC2)c(OC)c1	none
Cc1ccc(NC(=O)CSc2nc3[nH]ncc3c(=O)[nH]2)c(C)c1	none
CC(=O)c1cccc(NC(=S)Nc2cccc3ccccc23)c1	AHR act 54
CCc1ccc2oc(C(=O)NCc3ccncc3)c(C)c2c1	none
CCOc1ccc(Cl)cc1CNc1nnnn1CC	none
O=C(CSc1nnc(NC(=O)c2ccco2)s1)Nc1ccccc1Cl	none
CCOC(=O)CC(=O)CSc1nc2ccc(OC)cc2cc1C	ssDAF-12 act 1.7
C=CCn1c(-c2sc3nc(C)cc(C)c3c2N)n[nH]c1=S	AHR act 100.4 (no result: DAX1 inh-2)
Cc1ccc(-c2nc3ccccc3s2)cc1NC(=S)NC(=O)/C=C/c1ccco1	none
CC(C)c1ccc(-c2nnc(N)s2)cc1	hgDAF-12 ag 11.3, hcDAF12 agonist 6.0
COc1cc(/C=C2\SC(=S)N(CC(=O)O)C2=O)ccc1OC(=O)c1ccco1	none
Cc1ccc(/C=N/N=C2/NC(=O)CS2)o1	none
O=[N+]([O-])c1cccc(-c2ccc(C(=S)N3CCN(c4ccccc4)CC3)o2)c1	none (no result: DAX1 inh-2)
CCCCOC(=O)c1ccc(NC(=O)c2ccoc2C)cc1	hgDAF-12 ag 12
Cc1ccc(C(=O)C(c2ccccc2)N2Cc3ccccc3C2=N)cc1 (configuration not stated)	AHR act 65 (no result: hgDAF-12 ag, ssDAF-12 act, hcDAF12 agonist, DAX1 inh-1)
O=C(O)c1c(Cl)nc2ccccn12	none
CN(Cc1ccccc1)C(=O)COC(=O)CCNC(=O)c1ccccc1Cl	none
Cc1cc2sc3ccccc3c(=O)c2c(C)c1O	ssDAF-12 act 1.1
COc1ccc(SCCN2CC[C@@H](C)CCC2=O)cc1	none
CCN1CCN(C(=O)c2sc3ncnc(N4CCc5ccccc5C4)c3c2C)CC1	AHR act 48.9
C/C(Cn1cnc([N+](=O)[O-])n1)=N\NC(=O)c1ccccc1	DAX1 inh-2 4.3
COc1ccccc1NC(=O)c1sc(NC(=O)c2ccco2)c(C#N)c1C	AHR act 66
O=C(Cc1cccs1)NCc1ccc2c(c1)OCO2	none
CC(C)N1CCC1(C)C(=O)Nc1ccc(-n2cccc2)cc1 (configuration not stated)	none (no result: AHR act, DAX1 inh-2)
Cc1noc(C)c1COc1ccccc1C(=O)NCc1ccco1	none
Cc1nnc(SCc2ccc(F)cc2)s1	none
CN(C)S(=O)(=O)c1ccc(C(=O)Nc2ccn(C)n2)cc1	none
O=C(NNc1ncnc2ccccc12)c1cccc(Cl)c1	hgDAF-12 ag 11.4, DAX1 inh-2 5.8
COc1cc(C2Nc3ccccc3C(=O)N2c2ccccc2OC)ccc1O (configuration not stated)	none
O=C(c1cccc(Br)c1)c1coc2ccc(O)cc12	hgDAF-12 ag 13
COC1=Nc2ccccc2/C=C\c2ccccc21	none (no result: AHR act)
CC(=O)c1ccc(NC(=O)CSc2ccsc2[N+](=O)[O-])cc1	none (no result: AHR act)
COc1ccccc1CN1C[C@@H]2C[C@@H](c3cccc(C)c3)N3CCC[C@@]23C1=O	none (no result: DAX1 inh-2)
CCOC(=O)/C(N=Nc1ccc2c(c1)OCO2)=C(\C)O	DAX1 inh-2 6.3
Cc1cc(C)c(C(=O)COc2cccnc2[N+](=O)[O-])cc1C	none

Screens from PubChem BioAssay.
